PubChem BioAssay (NCI)
This is part of a sample that, as a whole, favours compounds with a hit. Of some 79,000 tested, about 15% had one in any assay. Rule as the data show it: active = growth inhibition above about 70%; inactive = the rest.

Legend:
[1] = NCI Yeast Anticancer Drug Screen. Data for the rad50 strain (AID 155);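 also: 0% = growth of vehicle-only cultures of the same strain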; details: S. cerevisiae rad50 strain growth inhibition; at 50.0 µM; hits give high values
Outline: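 DNA repair mutant yeast, compound exposure, growth read-out; inhibition is taken relative to vehicle.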

[2] = NCI Yeast Anticancer Drug Screen. Data for the mec2-1 strain (AID 157); details: S. cerevisiae mec2-1 strain, at 50.0 µM, hits give high values
Outline: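 Strain: mec2-1 (DNA repair/cell cycle alteration). Compound exposure, then growth measured; inhibition expressed relative to vehicle.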

[3] = NCI Yeast Anticancer Drug Screen. Data for the sgs1 mgt1 strain (AID 161);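 also: 0% = growth of cultures given vehicle only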; details: S. cerevisiae sgs1 mgt1 strain, at 50.0 µM, hits give high values
Outline: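 Read-out: growth inhibition vs vehicle controls. Cells: mutant yeast strain deficient in DNA damage repair.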

[4] = NCI Yeast Anticancer Drug Screen. Data for the cln2 rad14 strain (AID 165);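 also: 0% = growth equal to vehicle treated cultures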; details: S. cerevisiae cln2 rad14 strain, at 50.0 µM, hits give high values
Outline: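 Compounds are applied to the cln2 rad14 yeast strain, and growth is then compared with that of vehicle-treated cultures to give inhibition.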

[5] = NCI Yeast Anticancer Drug Screen. Data for the bub3 strain (AID 167); details: S. cerevisiae bub3 mutant strain, at 50.0 µM, hits give high values
Outline: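 In this screen, a yeast mutant lacking normal mitotic checkpoint function is challenged with compound. Relative growth versus vehicle gives the inhibition value.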

[6] = NCI Yeast Anticancer Drug Screen. Data for the mlh1 rad18 strain (AID 175); details: S. cerevisiae mlh1 rad18 strain growth inhibition; at 50.0 µM; hits give high values
Outline: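 Read-out is yeast growth inhibition, calculated against vehicle-only controls. The compound was applied to a strain engineered with DNA damage repair alterations.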

Measured: growth inhibition

CCCCCCCCCCCCS(=O)(=O)CC(=O)O
inactive: [1] -8.65% | [2] 7.9% | [3] 8.15% | [4] -84.2% | [5] 29.4% | [6] 9.05%

CCC1(C)OC(C)CC(C)(C)O1 (stereo unspecified)
inactive: [1] 0.65% | [2] -22.9% | [3] -25.4% | [4] -0.25% | [5] -12.6% | [6] 0%

CC12CCC3C(CCC4CCCCC43C)C1CCC2CO (stereo unspecified)
inactive: [1] 21.8% | [2] 16.4% | [3] 17.8% | [4] -11.3% | [5] 23.2% | [6] 36.5%

CN(CCCN)CCCN
inactive: [1] -41.4% | [2] -11.2% | [3] -32.6% | [4] -55.6% | [5] -28.6% | [6] -21.7%

CCOC(=O)OCCCc1ccccc1
inactive: [1] -8.95% | [2] -2.95% | [3] -8.8% | [4] -15.4% | [5] -7.55% | [6] -6.8%

O=C(O)CCCC/C=C/CCCCCCC1C=CCC1 (stereo unspecified)
inactive: [1] -23.4% | [2] -35.9% | [3] 9.8% | [4] 0.7% | [5] -3.65% | [6] 1.65%

c1ccc(C2NC(c3ccccc3)c3c(ccc4ccccc34)O2)cc1 (stereo unspecified)
inactive: [1] 20.1% | [2] -2.1% | [3] 13.1% | [4] -19.9% | [5] -5.15% | [6] 20.6%

NC(CCC(=O)Nc1cccc2ccccc12)C(=O)O (stereo unspecified)
inactive: [1] 27.6% | [2] 1.65% | [3] 16.5% | [4] 12.4% | [5] 17.2% | [6] -3.15%

O=C1COC(c2ccccc2O)=NN1CCCN1CCCC1
inactive: [1] 12.9% | [2] -23.8% | [3] 21% | [4] -3.4% | [5] 14.1% | [6] 25.3%

COc1ccc(-c2c3c([nH]c(=S)c2C#N)CCC3)cc1
inactive: [1] 8.65% | [2] 4.5% | [3] 33% | [4] 22.7% | [5] 28.7% | [6] 34.4%

NC(=O)N/N=C(/c1nc2ccc([N+](=O)[O-])cc2[nH]c1=O)C(O)c1ccco1 (stereo unspecified)
inactive: [1] 5.35% | [2] -9.65% | [3] -11.1% | [4] 19.8% | [5] -19% | [6] 3.5%

CN(CC(=O)c1ccc(Cl)cc1)Cc1ccccc1
inactive: [1] -1.45% | [2] -8.8% | [3] 3.4% | [4] -25.3% | [5] 0.9% | [6] -3.5%

CN(C)CCNC1=CC(=O)c2nc3ccccc3c3ccnc1c23
inactive: [1] 37% | [2] 14.2% | [3] 26.8% | [4] 27.9% | [5] 33.6% | [6] 27.4%

COc1ccc2cc(C(=O)Nc3ccc(O)c(C(=O)O)c3)ccc2c1OC
inactive: [1] -2.2% | [2] 0.5% | [3] -7.6% | [4] -10.6% | [5] 2.95% | [6] -22.6%

N#Cc1c(-c2ccco2)c2c(n(C3OC(CO)C(O)C(O)C3O)c1=S)CCCC2 (stereo unspecified)
inactive: [1] -12.3% | [2] 6.9% | [3] 15.7% | [4] -7.75% | [5] 5% | [6] 14.8%

CCOC(=O)C(Nc1cccc2ccccc12)C(=O)OCC
inactive: [1] 0.5% | [2] 19.1% | [3] 9.3% | [4] -5.2% | [5] 46.2% | [6] 25.7%

C=CCn1c(=S)sc2c(C(=O)OCC)c3c(C)cc(C)cn3c2c1=O
inactive: [1] -18.1% | [2] -56.5% | [3] -60% | [4] -5% | [5] -34.7% | [6] -37.9%

C/C(CC(=O)Nc1ccc(C)cc1)=N\NC(N)=S
inactive: [1] -13.5% | [2] -7.7% | [3] 3.45% | [4] 8.3% | [5] -1% | [6] -19.6%

CC12CCC3C(CCC4CC(O)(C(=O)O)CC43C)C1CCC2O (stereo unspecified)
inactive: [1] -16.9% | [2] -3.05% | [3] -19.9% | [4] 5.15% | [5] -7.55% | [6] -19.3%

CSc1ncnc2nn(C3OC(CO)C(O)C3O)cc12 (stereo unspecified)
inactive: [1] 8.1% | [2] 5.85% | [3] 6.25% | [4] 8.4% | [5] -9.6% | [6] -5.4%

C1CSCCSCCCSC2CCCCC2SC1 (stereo unspecified)
inactive: [1] 22.1% | [2] -0.3% | [3] -8.35% | [4] 17.4% | [5] 5% | [6] 2.15%

O=C(NCCO)[C@H](O)[C@@H](O)[C@H](O)[C@H](O)CO
inactive: [1] 7.1% | [2] -2% | [3] -3.7% | [4] 16.1% | [5] 14.9% | [6] 15.2%

NC(=O)c1ccccc1OC(=O)Nc1ccccc1
inactive: [1] 16.6% | [2] 7.5% | [3] 5.1% | [4] 17.2% | [5] 22.1% | [6] 10.8%

CCOC(=O)NC(Nc1cccc(F)c1)(C(F)(F)F)C(F)(F)F
inactive: [1] 16.8% | [2] -9.05% | [3] -22.4% | [4] 20.9% | [5] -12.3% | [6] 4.9%

Cc1ccc(C(=O)C(O)c2ccc(C)cc2)cc1 (stereo unspecified)
inactive: [1] 35.6% | [2] -34.6% | [3] 4.95% | [4] -24.1% | [5] 0.55% | [6] -7.05%

N#Cc1c2nc3ccccc3nc2n2ccc3ccccc3c12
inactive: [1] -50% | [2] -61% | [3] -83.3% | [4] -13.1% | [5] -42.5% | [6] -71.7%

C[N+](C)(C)c1ccc2c(c1)CCC/C2=N\N
inactive: [1] 12.8% | [2] 9% | [3] 11.6% | [4] -9.2% | [5] 13.5% | [6] 4.3%

CCOC(=O)c1cc(C=O)oc1C
inactive: [1] 6.8% | [2] -4.2% | [3] -8.1% | [4] -42.6% | [5] 2% | [6] -0.75%

Cc1cccc2c1Oc1ccccc1C2NC(=O)c1ccc([N+](=O)[O-])cc1 (stereo unspecified)
inactive: [1] -19.4% | [2] -15.4% | [3] -34.5% | [4] -0.9% | [5] -23.4% | [6] -18%

O=CN(Cc1ccccc1)Cc1ccccc1
inactive: [1] 5.15% | [2] 8.2% | [3] 3.65% | [4] 0.95% | [5] -3.8% | [6] -12.6%

Cc1csc(=S)n1C
inactive: [1] -15.2% | [2] -3.2% | [3] -17.6% | [4] -5.8% | [5] -12% | [6] 0.4%

C=CCc1cc(OC)c2c(c1)C(O)CC(c1ccccc1)O2 (stereo unspecified)
inactive: [1] 15.2% | [2] -24.6% | [3] -34.6% | [4] -6.2% | [5] 2.9% | [6] 1.55%

CC1C(=O)N2C(=O)C(C)C(C)C(=O)N2C(=O)C1C (stereo unspecified)
inactive: [1] 1.8% | [2] -6.25% | [3] 7.9% | [4] -12.8% | [5] 3.85% | [6] -12.5%

CC(=O)OCC(=O)C1(O)CCC2C3CCC4=CC(=O)CCC4(C)C3(SC#N)CC(=O)C21C (stereo unspecified)
inactive: [1] -8% | [2] 19.9% | [3] 27.2% | [4] 13.2% | [5] 11.8% | [6] 2.45%

COc1cccc(C(=O)CCN(C)C)c1
inactive: [1] 33.4% | [2] 0.35% | [3] -2.8% | [4] 12.1% | [5] 18.1% | [6] 28.1%

Cc1ccc(NC(=O)c2ccco2)c(C)c1
inactive: [1] -2.3% | [2] -2.55% | [3] 5.05% | [4] 2.65% | [5] 8.4% | [6] -3.1%

CCOC(=O)c1n[nH]c(C)c1C/C(=N/O)c1ccccc1
inactive: [1] -14.3% | [2] -24.4% | [3] -8.25% | [4] -14.9% | [5] -14.9% | [6] -35.9%

Nc1ccc(S(=O)(=O)NC2C(O)OC(CO)C(O)C2O)cc1 (stereo unspecified)
inactive: [1] 15.6% | [2] -16.2% | [3] 6.65% | [4] -21.6% | [5] 9.7% | [6] 28.4%

CCCCOC(=O)C(C)OC(=O)OC (stereo unspecified)
inactive: [1] -21.1% | [2] -13% | [3] -2.25% | [4] -28.8% | [5] -15.7% | [6] 8%

COC(=O)c1cc(C(=O)OC)c(CC(=O)C(=O)Nc2ccc(Cl)c(C(F)(F)F)c2)nc1CC(=O)C(=O)Nc1ccc(Cl)c(C(F)(F)F)c1
inactive: [1] -25.2% | [2] -30.2% | [3] -30.9% | [4] 10.5% | [5] 12.2% | [6] -17.9%

O=C(CN1C(=O)c2cccc3c(Br)ccc(c23)C1=O)c1ccc(Cl)cc1
inactive: [1] -14.2% | [2] -12.7% | [3] 5.85% | [4] 5% | [5] 6.8% | [6] 13.6%
